In all, about 5,500 compounds went through this assay and about 2,000 (36%) were called active. Inconclusive results (about 18%) are left out. Rule as the data show it: active = normalized growth mostly below about 0.91 (no sharp cut-off); inconclusive = no clear call, values can overlap the other calls; inactive = mostly above about 0.92. The list shows a part of the results.
Experiment: chemical genetic growth profiling, strain panel (AID 1159580);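 also: tested at 20 µM; growth read once vehicle control cultures reached saturation at 30 °C; 1 = growth at the plate median or of vehicle wells; lower values mean less growth of the strain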
Conditions: growth OD

Measured: normalized growth

NC(=O)c1ccc[n+]([C@@H]2O[C@H](COP(=O)([O-])OP(=O)(O)OC[C@H]3O[C@@H](n4cnc5c(N)ncnc54)[C@H](OP(=O)(O)O)[C@@H]3O)[C@@H](O)[C@H]2O)c1
inactive: S. cerevisiae deletion strains, locus YAL013W, strain DEP1, stronger effect = lower value 1.02 | S. cerevisiae deletion strains, locus YBR021W, strain FUR4, stronger effect = lower value 1 | S. cerevisiae deletion strains, locus YBR229C, strain ROT2, stronger effect = lower value 1.03 | S. cerevisiae deletion strains, locus YCL029C, strain bik1, stronger effect = lower value 1 | S. cerevisiae deletion strains, locus YDL035C, strain GPR1, stronger effect = lower value 1.06 | S. cerevisiae deletion strains, locus YDL074C, strain BRE1, stronger effect = lower value 1.02 | S. cerevisiae deletion strains, locus YDL101C, strain DUN1, stronger effect = lower value 1.02 | S. cerevisiae deletion strains, locus YDL134C, strain PPH21, stronger effect = lower value 1.02 | S. cerevisiae deletion strains, locus YDL185W, strain tfp1, stronger effect = lower value 0.994 | S. cerevisiae deletion strains, locus YDL192W, strain arf1, stronger effect = lower value 1.01 | S. cerevisiae deletion strains, locus YDR101C, strain arx1, stronger effect = lower value 1.01 | S. cerevisiae deletion strains, locus YDR150W, strain NUM1, stronger effect = lower value 1.02 | S. cerevisiae deletion strains, locus YDR162C, strain NBP2, stronger effect = lower value 1.03 | S. cerevisiae deletion strains, locus YDR318W, strain mcm21, stronger effect = lower value 1.01 | S. cerevisiae deletion strains, locus YDR388W, stronger effect = lower value 0.985 | S. cerevisiae deletion strains, locus YDR502C, strain sam2, stronger effect = lower value 1.03 | S. cerevisiae deletion strains, locus YEL061C, strain CIN8, stronger effect = lower value 1.02 | S. cerevisiae deletion strains, locus YER110C, stronger effect = lower value 1 | S. cerevisiae deletion strains, locus YER155C, strain BEM2, stronger effect = lower value 1 | S. cerevisiae deletion strains, locus YER167W, strain BCK2, stronger effect = lower value 1.04 | S. cerevisiae deletion strains, locus YGL078C, strain dbp3, stronger effect = lower value 0.995 | S. cerevisiae deletion strains, locus YGL086W, strain mad1, stronger effect = lower value 1.04 | S. cerevisiae deletion strains, locus YGL248W, strain PDE1, stronger effect = lower value 1.02 | S. cerevisiae deletion strains, locus YGR078C, strain PAC10, stronger effect = lower value 1.04 | S. cerevisiae deletion strains, locus YGR135W, strain pre9, stronger effect = lower value 1.02 | S. cerevisiae deletion strains, locus YGR229C, strain SMI1, stronger effect = lower value 1.03 | S. cerevisiae deletion strains, locus YGR252W, strain gcn5, stronger effect = lower value 1.03 | S. cerevisiae deletion strains, locus YHR030C, strain SLT2, stronger effect = lower value 1.01 | S. cerevisiae deletion strains, locus YHR079C, strain IRE1 (second series), stronger effect = lower value 1.01 | S. cerevisiae deletion strains, locus YHR094C, strain hxt1, stronger effect = lower value 0.995 | S. cerevisiae deletion strains, locus YHR129C, strain ARP1, stronger effect = lower value 1.02 | S. cerevisiae deletion strains, locus YHR200W, strain rpn10, stronger effect = lower value 1 | S. cerevisiae deletion strains, locus YIL066C, strain RNR3, stronger effect = lower value 1.03 | S. cerevisiae deletion strains, locus YIL073C, strain SPO22, stronger effect = lower value 1.02 | S. cerevisiae deletion strains, locus YIL125W, strain kgd1, stronger effect = lower value 0.981 | S. cerevisiae deletion strains, locus YIR030C, strain dcg1, stronger effect = lower value 0.996 | S. cerevisiae deletion strains, locus YJL095W, strain BCK1, stronger effect = lower value 1.03 | S. cerevisiae deletion strains, locus YJL134W, strain LCB3, stronger effect = lower value 1.01 | S. cerevisiae deletion strains, locus YJL168C, strain set2, stronger effect = lower value 0.996 | S. cerevisiae deletion strains, locus YJL187C, strain SWE1 (second series), stronger effect = lower value 1.03 | S. cerevisiae deletion strains, locus YJR043C, strain POL32, stronger effect = lower value 1.03 | S. cerevisiae deletion strains, locus YJR075W, strain HOC1, stronger effect = lower value 1.05 | S. cerevisiae deletion strains, locus YKL009W, strain mrt4, stronger effect = lower value 1.02 | S. cerevisiae deletion strains, locus YKL068W, stronger effect = lower value 0.999 | S. cerevisiae deletion strains, locus YKL085W, strain MDH1 (second series), stronger effect = lower value 0.99 | S. cerevisiae deletion strains, locus YKL085W, strain MDH1, stronger effect = lower value 0.99 | S. cerevisiae deletion strains, locus YKL190W, strain CNB1, stronger effect = lower value 1.01 | S. cerevisiae deletion strains, locus YKR001C, strain vps1, stronger effect = lower value 0.996 | S. cerevisiae deletion strains, locus YLR039C, strain RIC1, stronger effect = lower value 1.04 | S. cerevisiae deletion strains, locus YLR058C, strain SHM2, stronger effect = lower value 1.02 | S. cerevisiae deletion strains, locus YLR102C, strain apc9, stronger effect = lower value 0.99 | S. cerevisiae deletion strains, locus YLR262C, strain YPT6, stronger effect = lower value 1.08 | S. cerevisiae deletion strains, locus YLR268W, strain sec22, stronger effect = lower value 0.949 | S. cerevisiae deletion strains, locus YLR330W, strain CHS5, stronger effect = lower value 1.01 | S. cerevisiae deletion strains, locus YLR342W, strain FKS1 (second series), stronger effect = lower value 1.04 | S. cerevisiae deletion strains, locus YLR371W, strain rom2, stronger effect = lower value 0.987 | S. cerevisiae deletion strains, locus YLR418C, strain cdc73, stronger effect = lower value 1.04 | S. cerevisiae deletion strains, locus YML016C, strain PPZ1, stronger effect = lower value 1.02 | S. cerevisiae deletion strains, locus YML032C, strain rad52, stronger effect = lower value 0.979 | S. cerevisiae deletion strains, locus YML124C, strain tub3, stronger effect = lower value 0.991 | S. cerevisiae deletion strains, locus YMR078C, strain ctf18, stronger effect = lower value 0.995 | S. cerevisiae deletion strains, locus YMR223W, strain ubp8, stronger effect = lower value 1.04 | S. cerevisiae deletion strains, locus YMR263W, strain SAP30, stronger effect = lower value 1.04 | S. cerevisiae deletion strains, locus YMR307W, strain GAS1, stronger effect = lower value 1.07 | S. cerevisiae deletion strains, locus YNL067W, strain RPL9B, stronger effect = lower value 1.04 | S. cerevisiae deletion strains, locus YNL128W, strain TEP1, stronger effect = lower value 1.05 | S. cerevisiae deletion strains, locus YNL153C, strain GIM3, stronger effect = lower value 1.02 | S. cerevisiae deletion strains, locus YNL233W, strain BNI4, stronger effect = lower value 1.03 | S. cerevisiae deletion strains, locus YNL250W, strain rad50, stronger effect = lower value 0.995 | S. cerevisiae deletion strains, locus YNL271C, strain bni1, stronger effect = lower value 0.993 | S. cerevisiae deletion strains, locus YNL298W, strain CLA4, stronger effect = lower value 0.989 | S. cerevisiae deletion strains, locus YNL307C, strain MCK1, stronger effect = lower value 1.01 | S. cerevisiae deletion strains, locus YNL322C, strain KRE1, stronger effect = lower value 1.01 | S. cerevisiae deletion strains, locus YNR052C, strain pop2, stronger effect = lower value 0.991 | S. cerevisiae deletion strains, locus YOL006C, strain TOP1, stronger effect = lower value 1.03 | S. cerevisiae deletion strains, locus YOL012C, strain htz1 0.919 | S. cerevisiae deletion strains, locus YOL147C, strain pex11, stronger effect = lower value 0.995 | S. cerevisiae deletion strains, locus YOR061W, strain CKA2, stronger effect = lower value 1.02 | S. cerevisiae deletion strains, locus YOR069W, strain VPS5, stronger effect = lower value 1.01 | S. cerevisiae deletion strains, locus YOR136W, strain idh2, stronger effect = lower value 1.01 | S. cerevisiae deletion strains, locus YOR144C, strain elg1, stronger effect = lower value 0.984 | S. cerevisiae deletion strains, locus YOR184W, strain ser1, stronger effect = lower value 1.02 | S. cerevisiae deletion strains, locus YOR316C, strain cot1, stronger effect = lower value 0.997 | S. cerevisiae deletion strains, locus YPL055C, strain LGE1, stronger effect = lower value 1.05 | S. cerevisiae deletion strains, locus YPL241C, strain CIN2, stronger effect = lower value 1.02 | S. cerevisiae deletion strains, locus YPR119W, strain clb2, stronger effect = lower value 0.986 | S. cerevisiae deletion strains, locus YPR141C, strain kar3, stronger effect = lower value 0.978 | S. cerevisiae deletion strains, locus YPR163C, strain tif3, stronger effect = lower value 0.997 | S. cerevisiae deletion strains, locus YPR167C, strain met16, stronger effect = lower value 0.99 | S. cerevisiae deletion strains, strain wtn01, stronger effect = lower value 1 | S. cerevisiae strains, strain wild type, stronger effect = lower value 1.03
